Data taken from PubChem BioAssay (EPA / NIEHS).
“And” between values parts separate entries of the source, which are not always exact repeats. Identical values can stand only once. The source holds several records for some structures; these can differ, active in one and inactive in another. The source made the active and inactive calls. Rule for the calls: active = hit-call score of the fitted dose curve at least 0.9, where 1 is the maximum; inactive = score below 0.9.

What follows are molecules tested on DNA damage-inducible transcript 3 (DDIT3), DDIT3 (gene 1649) (assay: LTEA_HepaRG_DDIT3: Life Technologies and Expression Analysis (LTEA) Assay for DNA damage-inducible transcript 3 (DDIT3) using HepaRG (AID 2283488)). Settings: mRNA level, 48 h; actives raise or lower the signal.
How it was run: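 HepaRG cells, 48 h after plating, exposed 48 h in serum-free induction medium to 8 half-log concentrations up to 100 uM in 0.5% DMSO, in duplicate. DDIT3 mRNA measured by TaqMan qRT-PCR, normalized to ACTB, GAPDH and POLR2A. Fitted bidirectionally against DMSO.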

Question: `O=C(Nc1ccccc1)Nc1ccnc(Cl)c1` was tested. Which outcome did it give?
Answer: inactive

Question: Which outcome does the source give for `O=C(O)c1nc(Cl)ccc1Cl` here?
Answer: inactive

Question: With `O=C(O)COc1nc(Cl)c(Cl)cc1Cl` as the molecule, how does the outcome read?
Answer: inactive

Question: With `CC(Oc1ccc(Cl)cc1Cl)C(=O)O` (stereo unspecified) as the molecule, how does the outcome read?
Answer: inactive

Question: For `CCCCNC(=O)OCC#CI`, which outcome is on record?
Answer: inactive

Question: How did the AC50 turn out when `COc1ccc(C(c2ccc(OC)cc2)C(Cl)(Cl)Cl)cc1` was run?
Answer: 75 µM (active)

Question: With `CCNc1nc(Cl)nc(NCC)n1` as the molecule, how does the outcome read?
Answer: inactive

Question: For `C=CC1(C)OC(=O)N(c2cc(Cl)cc(Cl)c2)C1=O` (stereo unspecified), which outcome is on record?
Answer: inactive

Question: `CCOC(=O)CC(SP(=S)(OC)OC)C(=O)OCC` (stereo unspecified) was tested. Which outcome did it give?
Answer: inactive

Question: `Fc1ccc(Oc2ccnc3cc(Cl)cc(Cl)c23)cc1` was tested. Which AC50 did it give?
Answer: 65.1 µM (active)

Question: For `OC(c1ccc(Cl)cc1)(c1cncnc1)c1ccccc1Cl` (stereo unspecified), which AC50 is on record?
Answer: 71.8 µM (active)

Question: For `N#CC(CCc1ccc(Cl)cc1)(Cn1cncn1)c1ccccc1` (stereo unspecified), which AC50 is on record?
Answer: 34.8 µM (active)

Question: For `N#Cc1nn(-c2c(Cl)cc(C(F)(F)F)cc2Cl)c(N)c1S(=O)C(F)(F)F` (stereo unspecified), which AC50 is on record?
Answer: 30.2 µM (active)

Question: For `CC1COC(Cn2cncn2)(c2ccc(Oc3ccc(Cl)cc3)cc2Cl)O1` (stereo unspecified), which AC50 is on record?
Answer: 12 µM (active)

Question: How did the outcome turn out when `COP(=S)(OC)Oc1nc(Cl)c(Cl)cc1Cl` was run?
Answer: inactive

Question: For `CCCN(CCC)c1c([N+](=O)[O-])cc(S(N)(=O)=O)cc1[N+](=O)[O-]`, which AC50 is on record?
Answer: 93.7 µM (active) and 67.7 µM (active)

Question: What about the outcome of the same molecule?
Answer: inactive

Question: Which outcome does the source give for `COC(=O)C=C(C)OP(=O)(OC)OC` here?
Answer: inactive

Question: How did the outcome turn out when `CS/C(C)=N/OC(=O)N(C)SN(C)C(=O)O/N=C(\C)SC` was run?
Answer: inactive

Question: How did the outcome turn out when `CCOP(=S)(OCC)SCn1c(=O)oc2cc(Cl)ccc21` was run?
Answer: inactive

Question: `COC(=O)C(C)Oc1ccc(Oc2ccc(Cl)cc2Cl)cc1` (stereo unspecified) was tested. Which outcome did it give?
Answer: inactive
